Assay results reported in PubChem BioAssay (NCATS).
Inconclusive results are not listed. A number with no mark means an inactive call. Activity calls are given as the source filed them. Calls come from the whole dose curve; as a rule, active = well fitted inhibition curve with a large enough effect; inconclusive = small, poorly fitted or top-dose-only effect; inactive = flat fitted curve, though single readings scatter.

Assay: BET inhibitor-based combinations targeting novel dependencies in MECOM-rearranged (r) AML: AML-191 cell line (AID 2202236; note: nearly all actives have a fitted effect of over 35% in size;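 for viability (% of control): plate controls were vehicle wells for no effect and wells without cells for full effect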)
Conditions: AML-191 viability, CellTiter-Glo luminescence, 48 h; series mostly up to 46 µM; viability (% of control): at the top concentration
From the text: Ecotropic viral insertion site 1 (EVI1) is located on chromosome 3q26.2 as part of the MECOM (MDS and EVI1 complex) locus. Under normal hematopoiesis, EVI1 is a regulator of hematopoietic stem cell maintenance and self-renewal and EVI1 levels decrease as the cells differentiate. In approximately 5-10% of de novo acute myeloid leukemia (AML) EVI1 is aberrantly expressed, including Chromosomal inv(3)(q21;q26.2) or t(3;3)(q21;q26.2) alterations (MECOM-r) that account for about 50% of AML with EVI1 overexpression 31. AMLs with high levels of EVI1 have a poor prognosis and an overall survival time averaging between 10-14 months. EVI1 overexpression confers resistance in leukemia cells, highlighting the need to develop new targeted therapies for EVI1 overexpressing AMLs.
Here, we performed an unbiased chemical drug screening by evaluating the single agent activity of a collection of 2,480 oncology-focused, approved and investigational drugs (NCATS Mechanism Interrogation Plates, MIPE v5.0) against a panel of seven AML cell lines. These included four MECOM-r cell-lines (AML-191, AML-194, UCSD-AML1 and HNT-34) and three non-MECOM-r AMLs (MV4-11, OCI-AML3 and SET-2). Exploiting the mechanistic redundancy built in the library, we identified target-level sensitivities in MECOM-r AML cells and relative activity as compared to other AML subtypes.
A collection of 2480 mechanistically annotated dugs (MIPE v5.0) was used to screen four 3q26.2 rearranged AML cell lines and three non-3q26.2 rearranged AML cell lines. This library purposely exploits redundancy by including multiple inhibitors of key onco-targets, while simultaneously encompassing mechanistic diversity, targeting more than 800 distinct mechanisms of action. Briefly, cells were seeded in 5 uL of growth media using a Multidrop Combi dispenser into 1536 well white polystyrene tissue culture treated plates (Corning) at a density of 500cells/well. For each cell-line, for each of the 2480 drugs in MIPE v5.0 library, an 11-point dose curve was generated via a 1536 pin-tool. Plates were incubated for 48 hr at standard incubator conditions, covered by a stainless steel gasketed lid to prevent evaporation. Cell viability was determined by luminescence based, Cell Titer Glo assay (Promega). In detail, 3 uL of Cell Titer Glo were added to each well and plates were incubated at room temperature for 15 min with a stainless-steel lid in place. Luminescence readings were taken using a Viewlux (PerkinElmer) with a 2 s exposure time per plate. Compound dose-response curves were normalized to DMSO and empty well controls on each plate. Quantitative drug activity data from dose-response curves was determined utilizing area Under the Curve (AUC) and Z-transformed AUC (Z-AUC, a mean-centering transformation applied to each individual cell-line screened).
Potency is the fitted concentration of half-maximal effect.

Q: Which Potency does the source give for CCCCCN(CCC12CC3CC(CC(C3)C1)C2)C(=O)NCCCc1ccncc1 here?
A: The Potency was 20.9 µM (active).

Q: For O=c1ccn([C@@H]2O[C@H](CO)[C@H](O)[C@@H]2F)c(=O)[nH]1, which “viability (% of control)” value is on record?
A: The value was 95.3%.

Q: For c1cc(Nc2cc(C3CC3)[nH]n2)nc(Nc2ccc3nc[nH]c3c2)n1, which Potency is on record?
A: The Potency was 0.235 µM (active).

Q: With CCOC(=O)c1ccc(OC(=O)CCCCCN=C(N)N)cc1 as the compound, how does the “viability (% of control)” value read?
A: The value was 96.5%.

Q: Which “viability (% of control)” value does the source give for CN1c2cc(O)c(N=NC(N)=O)cc2CC1S(=O)(=O)O (stereo not given) here?
A: Its value is 105%.

Q: Which “viability (% of control)” value does the source give for Clc1ccc(C(c2ccccc2Cl)C(Cl)Cl)cc1 (stereo not given) here?
A: The value was 89.2%.

Q: With Nc1ccccc1NC(=O)c1ccc(CNc2nccc(-c3cccnc3)n2)cc1 as the compound, how does the Potency read?
A: The Potency was 1.66 µM (active).

Q: With Nc1nc(N)c2nc(CNc3ccc(C(=O)NC(CCC(=O)O)C(=O)O)cc3)cnc2n1 (stereo not given) as the compound, how does the “viability (% of control)” value read?
A: Its value is 103%.

Q: For CC(C)C[C@@H](N)[C@H](O)C(=O)N[C@H](C(=O)N[C@H](C(=O)N[C@@H](CC(=O)O)C(=O)O)C(C)C)C(C)C, which “viability (% of control)” value is on record?
A: Its value is 113%.

Q: For CCCNC(=O)Nc1ccc(Oc2ncnc3cc(OC)c(OC)cc23)cc1Cl, which “viability (% of control)” value is on record?
A: The value was 94%.

Q: For CCC(C)(Oc1ccc(C2(c3ccc(OC(C)(CC)C(=O)O)cc3)CCCCC2)cc1)C(=O)O (stereo not given), which “viability (% of control)” value is on record?
A: Its value is 118%.

Q: With Nc1cc(C(F)(F)F)c(-c2cc(N3CCOCC3)nc(N3CCOCC3)n2)cn1 as the compound, how does the Potency read?
A: The Potency was 2.09 µM (active).

Q: For O=C1c2ccccc2-[n+]2ccc3c([nH]c4ccccc43)c21, which Potency is on record?
A: Its Potency is 1.66 µM (active).

Q: Which “viability (% of control)” value does the source give for CC(=O)NC(CS)C(=O)O (stereo not given) here?
A: Its value is 96.1%.

Q: Which Potency does the source give for Cc1cc(C2CCCCC2)n(O)c(=O)c1 here?
A: The Potency was 11.8 µM (active).

Q: Which Potency does the source give for COc1c(C)cnc(Cn2cnc3c(Cl)nc(N)nc32)c1C here?
A: The Potency was 0.525 µM (active).

Q: Which “viability (% of control)” value does the source give for NC12CC3CC(CC(C3)C1)C2 here?
A: The value was 102%.

Q: For CC[C@@]1(O)C(=O)OCc2c1cc1n(c2=O)Cc2cc3cc(O)ccc3nc2-1, which Potency is on record?
A: The Potency was 0.0132 µM (active).

Q: Which Potency does the source give for Cn1c2ccccc2c2c3c(c4c5ccccc5n(CCC#N)c4c21)CNC3=O here?
A: The Potency was 3.32 µM (active).

Q: Which “viability (% of control)” value does the source give for O=C(O)Cn1nnc(-c2cc(N3CCC(Oc4cc(F)ccc4Br)CC3)no2)n1 here?
A: Its value is 102%.

Q: Which Potency does the source give for O=C(/C=C/c1ccc(O)cc1)c1ccc(O)cc1O here?
A: The Potency was 26.3 µM (active).

Q: Which Potency does the source give for O=C(Nc1ccc(Oc2ccnc3[nH]ccc23)c(F)c1)c1cccn(-c2ccc(F)cc2)c1=O here?
A: The Potency was 2.35 µM (active).

Q: With O=C(NCC(=O)N1CCCC1)Nc1ccc2cnccc2c1 as the compound, how does the “viability (% of control)” value read?
A: Its value is 79.5%.

Q: For Cc1cnc(Nc2ccc(F)cc2Cl)nc1-c1c[nH]c(C(=O)N[C@H](CO)c2cccc(Cl)c2)c1, which Potency is on record?
A: The Potency was 16.6 µM (active).

Q: With c1ccc(-c2oc3ncnc(NC[C@@H]4CCCO4)c3c2-c2ccccc2)cc1 as the compound, how does the “viability (% of control)” value read?
A: The value was 63.5%.

Q: With CNC(=O)[C@H](Cc1ccccc1)NC(=O)[C@H](CC(C)C)[C@H](CSc1cccs1)C(=O)NO as the compound, how does the Potency read?
A: The Potency was 13.2 µM (active).

Q: With NC(=O)NO as the compound, how does the “viability (% of control)” value read?
A: The value was 96.6%.

Q: Which “viability (% of control)” value does the source give for COc1ccc(-n2nc(C(N)=O)c3c2C(=O)N(c2ccc(N4CCCCC4=O)cc2)CC3)cc1 here?
A: Its value is 84.8%.

Q: With CC(C)COCC(CN(Cc1ccccc1)c1ccccc1)N1CCCC1 (stereo not given) as the compound, how does the Potency read?
A: The Potency was 20.9 µM (active).

Q: With CS(=O)(=O)N(Cc1ccco1)CC(O)Cn1c2ccccc2c2ccccc21 (stereo not given) as the compound, how does the “viability (% of control)” value read?
A: Its value is 91.8%.

Q: For CC1(C)CCC(C)(C)c2cc(NC(=O)c3ccc(C(=O)O)cc3)ccc21, which Potency is on record?
A: Its Potency is 0.0021 µM (active).

Q: With Oc1ccc(Nc2nc(-c3ccc(Cl)cc3)cs2)cc1 as the compound, how does the Potency read?
A: Its Potency is 16.6 µM (active).

Q: With CCC(CC)C(c1ccc(Nc2nc3ccccc3s2)cc1)n1cncn1 (stereo not given) as the compound, how does the Potency read?
A: The Potency was 16.6 µM (active).

Q: For O=C1NC(=O)/C(=C/c2ccc3nccnc3c2)S1, which “viability (% of control)” value is on record?
A: Its value is 95.1%.

Q: Which Potency does the source give for CCCC1OC2C[C@@H]3[C@H]4CCC5=CC(=O)C=C[C@]5(C)[C@H]4C(O)C[C@]3(C)[C@]2(C(=O)CO)O1 (stereo not given in full) here?
A: Its Potency is 0.0295 µM (active).

Q: With c1cc(-c2cnn3cc(-c4ccc(OCCN5CCCCC5)cc4)cnc23)ccn1 as the compound, how does the Potency read?
A: Its Potency is 8.33 µM (active).

Q: Which “viability (% of control)” value does the source give for O=C(Nc1cc(Cl)cc2c1[nH]c1cnccc12)c1cccnc1 here?
A: The value was 76.6% [at 15.6 µM].

Q: For COc1ccccc1OCC(O)CN1CCN(CC(=O)Nc2c(C)cccc2C)CC1 (stereo not given), which “viability (% of control)” value is on record?
A: Its value is 99.5%.

Q: With COc1cc(C[C@@H](CO)[C@H](CO)Cc2ccc(O)c(OC)c2)ccc1O as the compound, how does the “viability (% of control)” value read?
A: The value was 110%.

Q: With N[C@@H](Cc1c[nH]c2ccc(O)cc12)C(=O)O as the compound, how does the “viability (% of control)” value read?
A: The value was 91.8%.
